# Records with an inconclusive call do not appear. Calls of active or inactive are those of the source. The calls were made as follows, unless noted: active = hit-call score of the fitted dose curve at least 0.9, where 1 is the maximum; inconclusive = response in the unintended direction; inactive = score below 0.9.
# How the values were obtained:
# [1] = Tanguay_ZF_120hpf_ActivityScore_legacy: (Legacy) Oregon State University Tanguay Lab 120 Hour Post-fertilization zebrafish Assay Score for Activity (AID 2283742);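 as to AC50: dechorionated Tropical 5D wild-type zebrafish embryos held singly per well; static exposure from 6 hpf until 120 hpf at 28 °C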
# How it was run: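 Dechorionated Tropical 5D embryos, one per well from 6 hpf, statically exposed to 120 hpf at 28 °C in 0.64% DMSO. Mortality and malformations scored binary by brightfield microscopy; activity score combines 18 endpoints, fitted positively versus DMSO.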
# [2] = ACEA_AR_agonist_AUC_viability: ACEA Biosciences xCELLigence Real-Time Cell Analysis on Androgen Receptor Agonism for Viability (AID 2283775);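 as to AC50: viability read 80 hours after compound addition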
# How it was run: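 Read-out is area under the impedance curve at 80 h post-dose in 22Rv1 cells, with DMSO as baseline and signal loss taken as reduced viability. Compounds ran in duplicate from 100 uM final.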
# [3] = ACEA_AR_antagonist_AUC_viability: ACEA Biosciences xCELLigence Real-Time Cell Analysis on Androgen Receptor Antagonism for Viability (AID 2283776);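 also: 22Rv1 human prostate cancer cells growing on impedance electrode plates; area under impedance growth curve at 80 h after dosing as viability; hits lower the growth signal relative to DMSO meaning cytotoxicity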
# How it was run: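 Viability endpoint from label-free cell-index monitoring: 22Rv1 cultures treated with an eight-point 1:4 dilution series starting at 100 uM final, AUC at 80 h fitted against DMSO.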
# [4] = biological target: Luciferin 4-monooxygenase (Photinus pyralis) (UniProt P08659); experiment: CCTE_Simmons_QuantiLum_inhib_2: CCTE's Firefly Luciferase Inhibition Assay, Simmons Lab (AID 2283767);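 as to AC50: potency for inhibitors that lower luciferase luminescence relative to DMSO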
# Chain of Luciferin 4-monooxygenase (Photinus pyralis) (P08659 whole entry, looked up): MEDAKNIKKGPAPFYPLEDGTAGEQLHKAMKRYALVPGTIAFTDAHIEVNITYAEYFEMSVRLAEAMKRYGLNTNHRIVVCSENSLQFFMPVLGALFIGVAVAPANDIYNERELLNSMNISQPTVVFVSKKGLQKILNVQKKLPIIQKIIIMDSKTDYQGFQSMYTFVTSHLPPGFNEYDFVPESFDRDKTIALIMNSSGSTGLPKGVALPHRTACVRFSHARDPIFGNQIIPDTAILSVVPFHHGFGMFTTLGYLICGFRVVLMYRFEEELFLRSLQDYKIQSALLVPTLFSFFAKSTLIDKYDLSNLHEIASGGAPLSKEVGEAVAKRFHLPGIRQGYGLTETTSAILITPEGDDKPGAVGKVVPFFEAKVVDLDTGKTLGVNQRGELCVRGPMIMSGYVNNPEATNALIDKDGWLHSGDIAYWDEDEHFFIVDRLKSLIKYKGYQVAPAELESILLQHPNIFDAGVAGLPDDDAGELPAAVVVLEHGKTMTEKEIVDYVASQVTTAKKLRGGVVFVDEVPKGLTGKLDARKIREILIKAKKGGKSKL
# How it was run: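 Counter-screen for nonspecific enzyme inhibition: purified firefly luciferase incubated 30 min at 37C with chemicals up to 87.5 uM final, then luminescence measured after luciferin/dATP injection; activity fitted against DMSO baseline.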
# [5] = ArunA_CellTiter_hNC: Viability Assessment in the ArunA Biomedical's Oris Neural Crest (hNC) Cell Migration Assay (AID 2283752)
# How it was run: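 Viability of embryonic neural crest stem cells from the H9 line is scored 72 h after dosing, with DMSO as negative control and baseline. A drop in CellTiter Aqueous One signal indicates cytotoxicity.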
# [6] = ArunA_CellTiter_hNP: Viability Assessment in the ArunA Biomedical's Oris Neural Crest (hNC) Cell Migration Assay (AID 2283753)
# How it was run: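 H9-derived hNP1 neuroprogenitors, 60,000/well on Matrigel, cultured 16 h, then 72 h chemical exposure in test medium. Cell titer via CellTiter Aqueous One; positive-direction fit vs DMSO.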
# [7] = ArunA_Migration_hNP: ArunA Biomedical's Oris Neuroprogenitor (hNP) Cell Migration Assay (AID 2283754)
# How it was run: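 Human H9-derived hNP1 neuroprogenitors on Matrigel with LIF/bFGF, plated around seeding stoppers for 16 h at 37C; stoppers removed at start of 72 h chemical exposure. Calcein-AM staining, fluorescence 494/517 nm in detection zone; loss-of-signal vs DMSO; cytochalasin D control.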
# [8] = ArunA_Migration_hNC: ArunA Biomedical's Oris Neural Crest (hNC) Cell Migration Assay (AID 2283755)
# How it was run: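 Human H9-derived neural crest stem cells, 60,000/well on Matrigel, 16 h at 37C, then 72 h chemical exposure after seeding-stopper removal. Migration into detection zone read as calcein-AM fluorescence (ex494/em517), relative to DMSO.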
# [9] = ArunA_NOG_BranchPointsPerNeurite: ArunA Biomedical's Neurite Outgrowth (NOG) Assay for Branch Points Per Neurite (AID 2283759)
# How it was run: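 Automated image analysis traced neurites (processes >10 um) from valid cell bodies after Hoechst and βIII-tubulin staining. hNN cells from H9 embryonic stem cells, 48 h exposure. Fitted bidirectionally against DMSO.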
# [10] = biological target: zebrafish Estrogen Receptor (ESR1), esr1 (gene 259252) (UniProt P57717); experiment: ATG_zfER1_XSP1: Attagene TRANS-FACTORIAL Multi-Species (XSP1) HepG2 Assay for zebrafish Estrogen Receptor (ESR1) (AID 2283772)
# Chain of zebrafish Estrogen Receptor (ESR1), esr1 (gene 259252) (P57717 whole entry, looked up, the tested form may be a part): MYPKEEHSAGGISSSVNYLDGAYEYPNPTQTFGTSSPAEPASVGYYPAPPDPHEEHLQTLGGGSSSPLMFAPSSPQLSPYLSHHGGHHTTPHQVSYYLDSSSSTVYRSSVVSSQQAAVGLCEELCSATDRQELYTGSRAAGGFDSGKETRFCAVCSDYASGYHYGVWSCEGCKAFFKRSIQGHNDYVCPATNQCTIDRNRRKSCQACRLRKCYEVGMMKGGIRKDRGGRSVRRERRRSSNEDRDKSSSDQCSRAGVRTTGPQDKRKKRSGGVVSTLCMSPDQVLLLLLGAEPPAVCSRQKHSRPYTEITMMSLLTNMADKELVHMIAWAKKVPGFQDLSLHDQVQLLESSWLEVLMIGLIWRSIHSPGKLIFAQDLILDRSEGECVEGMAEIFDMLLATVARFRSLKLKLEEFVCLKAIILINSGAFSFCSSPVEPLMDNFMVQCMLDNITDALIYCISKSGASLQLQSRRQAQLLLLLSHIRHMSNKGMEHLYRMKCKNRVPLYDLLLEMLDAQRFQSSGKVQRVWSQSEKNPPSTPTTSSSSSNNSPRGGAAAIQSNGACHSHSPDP
# How it was run: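 HepG2 cells were transiently transfected with multiplexed GAL4-UAS reporter units driven by chimeric NR-GAL4 proteins, dosed for 24 h with 3 nM 6-alpha-fluorotestosterone present, and reporter mRNA quantified by RT-PCR and capillary electrophoresis versus DMSO.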
# [11] = test system: frog Estrogen Receptor (ESR2), gene 100174814; experiment: ATG_frER2_XSP1: Attagene TRANS-FACTORIAL Multi-Species (XSP1) HepG2 Assay for frog Estrogen Receptor (ESR2) (AID 2283774)
# How it was run: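 HepG2 cells transiently transfected with GAL4-UAS reporter units expressing chimeric frog ER-Gal4; 3 nM 6-alpha-fluorotestosterone present. After 24 h dosing, reporter mRNA quantified by RT-PCR and capillary electrophoresis; gain-of-signal fitted relative to DMSO.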
# [12] = test system: frog Estrogen Receptor (ESR1), gene 398734; experiment: ATG_frER1_XSP1: Attagene TRANS-FACTORIAL Multi-Species (XSP1) HepG2 Assay for frog Estrogen Receptor (ESR1) (AID 2283777)
# How it was run: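 HepG2 cells transiently transfected with frog ER–GAL4 chimera and GAL4-UAS reporter, with 3 nM 6-alpha-fluorotestosterone present; 24 h dosing, reporter mRNA quantified by RT-PCR and capillary electrophoresis, gain of signal versus DMSO.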
# [13] = test system: Thyroperoxidase (TPO), gene 445522; experiment: CCTE_Simmons_GUA_TPO: CCTE's Guaiacol Assay for Thyroperoxidase (TPO) Inhibition, Simmons Lab (AID 2283750)
# How it was run: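 Porcine thyroid microsomes (25 ug) in 200mM potassium phosphate, preincubated 30 s at 37C with compound (8 concentrations, 5 nM–87.5 uM) and 35mM guaiacol; 1mM H2O2 starts reaction. Absorbance change at 450nm over first 80 s; loss of signal versus DMSO, three replicates.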
# [14] = ArunA_NOG_NucleusCount: ArunA Biomedical's Neurite Outgrowth (NOG) Assay for Nucleus Count (AID 2283756)
# How it was run: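 Human H9-derived differentiated neurons were exposed for 48 h right after seeding. Hoechst-stained nuclei gated by size and intensity were counted by automated high-content imaging as viable neurons. Loss of signal vs DMSO.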
# [15] = CEETOX_H295R_MTT_cell_viability: Viability Assessment in the CeeTox HT-H295R MTT Assay (AID 2283718; active = hit-call score of the fitted dose curve at least 0.9, where 1 is the maximum; inactive = score below 0.9)
# How it was run: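 Human H295R adrenal cells, prestimulated 48 h with 10 uM forskolin, were exposed 48 h to chemicals in 0.1% DMSO. Viability was measured in the same wells by MTT (0.5 mg/ml, 4 h, 37 C), absorbance 570/650 nm, as percent of controls.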
# [16] = test system: chicken Androgen Receptor (AR), gene 422165; experiment: ATG_chAR_XSP1: Attagene TRANS-FACTORIAL Multi-Species (XSP1) HepG2 Assay for chicken Androgen Receptor (AR) (AID 2283768)
# How it was run: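 HepG2 cells transiently transfected with multiplexed GAL4-UAS reporter units expressing chimeric chicken AR-Gal4; 3 nM 6-alpha-fluorotestosterone for partial AR stimulation; 24 h after dosing, reporter mRNA by RT-PCR and capillary electrophoresis, gain-of-signal versus DMSO.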
# [17] = test system: zebrafish Androgen Receptor (AR), gene 100005148; experiment: ATG_zfAR_XSP1: Attagene TRANS-FACTORIAL Multi-Species (XSP1) HepG2 Assay for zebrafish Androgen Receptor (AR) (AID 2283771)
# How it was run: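 HepG2 cells were transiently transfected with a zebrafish AR-GAL4 reporter system and partially stimulated with 3 nM 6-alpha-fluorotestosterone. Reporter mRNA was measured after 24 h dosing by RT-PCR with capillary electrophoresis, and gain-of-signal was fitted relative to DMSO.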
smiles,measurement,setting,value
Cc1nn(C)c(Oc2ccccc2)c1C=NOCc1ccc(C(=O)OC(C)(C)C)cc1,AC50,[1],2.45 µM (active)
same,AC50,[2],13 µM (active)
COc1c(Cl)ccc(Cl)c1C(=O)O,outcome,[1],inactive
same,outcome,[2],inactive
CCC(C)OC(=O)N1CCCCC1CCO (stereo not given),outcome,[1],inactive
same,outcome,[2],inactive
CCOC(=O)NCCOc1ccc(Oc2ccccc2)cc1,outcome,[1],inactive
same,AC50,[2],50 µM (active)
COC(=O)CSc1cc(N=c2sc(=O)n3n2CCCC3)c(F)cc1Cl,outcome,[1],inactive
same,outcome,[2],inactive
C[C@]12CC[C@@H]3c4ccc(O)cc4C[C@@H](CCCCCCCCCS(=O)CCCC(F)(F)C(F)(F)F)[C@H]3[C@@H]1CC[C@@H]2O (stereo not given in full),outcome,[1],inactive
same,AC50,[2],10.9 µM (active)
same,AC50,[3],8.37 µM (active)
CCOC(=O)COc1cc(-n2ncc(C(F)(F)F)c(C)c2=O)c(F)cc1Cl,outcome,[1],inactive
same,outcome,[2],inactive
CCCCOC(=O)C(C)Oc1ccc(Oc2ccc(C(F)(F)F)cn2)cc1 (stereo not given),outcome,[1],inactive
same,AC50,[2],43.1 µM (active)
CCCCCCC(C)OC(=O)COc1nc(F)c(Cl)c(N)c1Cl (stereo not given),outcome,[1],inactive
same,AC50,[2],22.9 µM (active)
CCCN(CCC)c1c([N+](=O)[O-])cc(C(F)(F)F)c(N)c1[N+](=O)[O-],outcome,[1],inactive
same,AC50,[2],14.9 µM (active)
CCOC(=O)C(C)Oc1ccc(Oc2nc3ccc(Cl)cc3o2)cc1 (stereo not given),outcome,[1],inactive
same,AC50,[4],71.3 µM (active)
same,outcome,[2],inactive
O=C(c1ccccc1)C1CCCCC1,outcome,[1],inactive
same,outcome,[2],inactive
same,outcome,[3],inactive
O=C(O)c1ccccc1,outcome,[1],inactive
same,outcome,[2],inactive
O=C(O)C1(C(=O)Nc2ccc(Cl)cc2Cl)CC1,AC50,[1],19.6 µM (active)
same,AC50,[2],50 µM (active)
CC(C)CCCCCCc1ccc(O)cc1,outcome,[1],inactive
same,AC50,[5],5.59 µM (active)
same,AC50,[6],9.76 µM (active)
same,AC50,[7],17 µM (active)
same,AC50,[8],4.41 µM (active)
same,outcome,[9],inactive
same,outcome,[4],inactive
same,AC50,[10],2.68 µM (active)
same,AC50,[11],0.752 µM (active)
same,AC50,[2],10.7 µM (active)
same,AC50,[3],7.91 µM (active)
same,AC50,[12],0.189 µM (active)
CCCOC(=O)c1ccc(C(=O)OCCC)nc1,AC50,[1],3.83 µM (active)
same,outcome,[4],inactive
same,outcome,[2],inactive
CCN(CC)C(=O)c1cccc(C)c1,outcome,[1],inactive
same,outcome,[2],inactive
CCSC(=O)N(CC(C)C)CC(C)C,outcome,[1],inactive
same,outcome,[2],inactive
N#CSCSc1nc2ccccc2s1,AC50,[1],0.11 µM (active)
same,AC50,[4],0.435 µM (active)
same,AC50,[2],19.4 µM (active)
CCOC(=O)C(C)Oc1ccc(Oc2cnc3cc(Cl)ccc3n2)cc1 (stereo not given),outcome,[1],inactive
same,outcome,[2],inactive
COCCO,outcome,[1],inactive
N[C@@H](Cc1cc(I)c(Oc2ccc(O)c(I)c2)c(I)c1)C(=O)O,AC50,[1],0.287 µM (active)
same,AC50,[13],13.1 µM (active)
same,AC50,[5],33 µM (active)
same,outcome,[6],inactive
same,AC50,[8],56.2 µM (active)
same,outcome,[14],inactive
same,outcome,[4],inactive
same,AC50,[2],12.5 µM (active)
COC(=O)c1ccc(I)cc1S(=O)(=O)NC(=O)Nc1nc(C)nc(OC)n1,outcome,[1],inactive
same,outcome,[2],inactive
same,outcome,[3],inactive
CC1(C)C(C=C(Cl)Cl)C1C(=O)OCc1cccc(Oc2ccccc2)c1 (stereo not given),outcome,[15],inactive
same,outcome,[16],inactive
same,outcome,[17],inactive
same,outcome,[10],inactive
same,AC50,[11],2.79 µM (active)
same,AC50,[2],30.8 µM (active)
same,outcome,[12],inactive
OB(O)O,outcome,[1],inactive
